Assay outcomes from PubChem.
esBAF inh: Bmi1 luciferase reporter increase in mESCs, primary screen, esBAF inhibitor project, mouse ES cells, Bmi1 luciferase knock-in, single point; AID 602393, 2012; 24 h; 100% = twice the neutral-well signal; reporter increase, % at 12.5 µM; 2% of 350,000 active; in the data active = activation above about 40%;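 note: 0% = median of the plate's neutral control wells and 100% = double that signal; a rise in the Bmi1 reporter signal indicates esBAF inhibition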
hgDAF12 agonist: H. glycines DAF-12 receptor agonists, primary screen, cell-based, luminescence, HEK293, GAL4 fusion, UAS-luciferase | activation, % at 6.8 µM | HEK293 GAL4-hgDAF12 UAS-luciferase reporter, agonist luminescence; normalized to butyrate control | 1.8% of 370,000 active | Nuclear hormone receptor DAF-12 (Heterodera glycines), GAL4 fusion;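 active = activation above a cutoff set at the mean of all screened compounds plus 3 SD, cut at about 10% in these data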;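 note: 0% = DMSO wells and 100% = sodium butyrate wells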
DAX1 StAR inh: DAX1 (NR0B1) inhibitors on StAR promoter, primary screen, cell-based, luminescence, SF-1 (NR5A1), full-length DAX-1 | AID 652010, 2013 | HEK293T StAR-luciferase reporter, SF-1/DAX-1 repression relief | inhibition, % at 6.8 µM | 1.1% of 370,000 active;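 active = inhibition above the mean over all tested compounds plus 3 SD, cut at about 3.6% in these data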;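 note: 0% = DAX-1 cells with DMSO and 100% = cells lacking DAX-1 with DMSO; higher inhibition means more luminescence from relief of DAX-1 repression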
hcDAF12 agonist: H. contortus DAF-12 nuclear receptor activators, primary screen, cell-based, luminescence, HEK293, lit1-tk-luc reporter | HEK293 hcDAF-12 lit1-tk-luc reporter; 0% DMSO, 100% Δ7-dafachronic acid | activation, % at 6.8 µM | 1.4% of 370,000 active | AID 652067, 2013;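 active = activation above the mean of all tested compounds plus 3 SD, cut at about 5.5% in these data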;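 note: 100% = response to 3 µM Δ7-dafachronic acid high control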
Wnt act: Wnt/beta-catenin pathway activators, primary screen, cell-based, plate reader, single point; Wnt/beta-catenin reporter cell assay, activator; activation, % at 9.35 µM; 1.2% of 300,000 active; in the data active = activation above about 30%, passing the limit was not always enough;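 note: 0% = neutral control wells and 100% = positive control wells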
ssDAF-12 act: S. stercoralis DAF-12 nuclear receptor activators, primary screen, cell-based, luminescence, HEK293, GRIP1 co-expression, lit1-tk-luc; HEK293 ssDAF-12/GRIP1 lit1-tk-luc reporter; % of 3 µM dafachronic acid response; Nuclear hormone receptor DAF-12 (Strongyloides stercoralis); activation, % at 6.8 µM; 1% of 370,000 active;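 active = activation above the mean over all tested compounds plus 3 SD, cut at about 0.9% in these data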;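 note: 0% = DMSO-only wells and 100% = 3 µM delta7-dafachronic acid wells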
The depositor's hits bear a star. The list is not random: actives were taken first. Their share in the collection is about 4.2%.

`C[C@H](CO)N1C[C@H](C)[C@H](CN(C)CC2CC2)Oc2ncc(-c3ccc(C#N)cc3)cc2C1=O` gave esBAF inh 24.5.
O=C(COC(=O)c1ccc2ccccc2n1)c1ccccc1 was read as esBAF inh 2.6, hgDAF12 agonist 1.1, DAX1 StAR inh 0.0, hcDAF12 agonist 4.1, Wnt act 1.7 and ssDAF-12 act 1.3*.
CC1CCCC(NC(=O)c2ccc3c(c2)OCCO3)C1C (stereo unspecified) was read as esBAF inh inconclusive, hgDAF12 agonist 7.5, DAX1 StAR inh 2.5, hcDAF12 agonist 3.2, Wnt act 34.8* and ssDAF-12 act -0.4.
C/C(CC(=O)NCc1ccccc1Cl)=N/NC(=O)c1ccccn1 was read as esBAF inh 44.4*, hgDAF12 agonist 10.7*, DAX1 StAR inh 2.5, hcDAF12 agonist 5.1, Wnt act -0.6 and ssDAF-12 act -0.4.
`CCOc1ccc(NC(=O)c2ccc(OC)cc2)cc1` gave esBAF inh inconclusive, hgDAF12 agonist 12.9*, DAX1 StAR inh 1.2, hcDAF12 agonist 0.3 and ssDAF-12 act -0.8.
For COc1cccc2sc3ccc(NCc4ccc5c(c4)OCO5)cc3c(=O)c12 the results were esBAF inh 15.0, hgDAF12 agonist 1.6, DAX1 StAR inh -0.2, hcDAF12 agonist 0.0, Wnt act -0.4 and ssDAF-12 act -0.8.
For COc1ccc(-c2csc(N3CCOCC3)n2)cc1OC the results were esBAF inh 58.4*, hgDAF12 agonist 11.3*, DAX1 StAR inh 0.3, hcDAF12 agonist 2.2, Wnt act 16.6 and ssDAF-12 act -1.0.
`Cc1ccc(NC(=O)CCc2c(C)nn(-c3ccc(N4CCCCC4)nn3)c2C)cc1` gave esBAF inh 37.7, hgDAF12 agonist 5.5, DAX1 StAR inh 1.6, hcDAF12 agonist 1.0, Wnt act 12.8 and ssDAF-12 act -0.5.
`COc1ccc(S(=O)(=O)Nc2ccc3c(c2)CC(=O)N([C@@H](C)CO)C[C@@H](C)[C@@H](CN(C)C(=O)Nc2cccc4ccccc24)O3)cc1` gave esBAF inh 5.2.
Screening COc1ccc(NC(=O)CSc2nnc(CNC(=O)COc3ccc(Cl)cc3)o2)cc1 returned hgDAF12 agonist 13.1*, DAX1 StAR inh 0.5, hcDAF12 agonist 1.5, Wnt act -7.6 and ssDAF-12 act -1.5.
For COc1cc2cc(CN(CCc3ccccc3C)C(=S)NCCCN3CCOCC3)c(=O)[nH]c2cc1OC the results were hgDAF12 agonist 0.0, DAX1 StAR inh 0.2, hcDAF12 agonist 0.3, Wnt act 50.3* and ssDAF-12 act -1.4.
For Cc1ccc(C(=O)NCCc2c[nH]c3ccccc23)s1 the results were esBAF inh 55.7*, hgDAF12 agonist 10.1, DAX1 StAR inh 0.8, hcDAF12 agonist 1.2, Wnt act 29.5 and ssDAF-12 act 1.3*.
Cc1ccc(-c2nc3ccccc3nc2-c2ccccc2)cc1 was read as esBAF inh -5.1, hgDAF12 agonist -0.6, DAX1 StAR inh -0.3, hcDAF12 agonist 3.1, Wnt act 0.7 and ssDAF-12 act -0.6.
Screening c1ccc(N2CCN(c3nccn4ccnc34)CC2)nc1 returned esBAF inh inconclusive, hgDAF12 agonist 9.7, DAX1 StAR inh 4.0*, hcDAF12 agonist 4.7, Wnt act 29.2 and ssDAF-12 act 0.6.
CN1CCN(C(=O)C[C@@H]2C[C@@H]3c4cc(NC(=O)NC5CCCCC5)ccc4O[C@@H]3[C@@H](CO)O2)CC1 was read as esBAF inh -6.4.
Screening Oc1cc(Nc2ccccc2)cc2cccnc12 returned esBAF inh 10.0, hgDAF12 agonist -2.6, DAX1 StAR inh -0.5, hcDAF12 agonist -1.5, Wnt act 79.8* and ssDAF-12 act -1.5.
